Data published in ChEMBL document CHEMBL3988442, “University of Dundee, Small-Polar-MMV Screening Library” (2021).
The campaign covered roughly 38,000 compounds. About 1,200 (3.2%) showed an effect of 50% or more. The median lay at about -58%. Shown is part of a subset that was picked to be rich in strong results.

tested on: Plasmodium falciparum; assay: Calibr Malaria Delayed Death Assay SOP; assay type: functional, organism-based; parameters: scale not given: in the data most compounds retested in dose-response had high values; conditions: concentration 4.99e-06 (unit not given; other assays of the set use mol/L)

| Compound | Percent Effect [%] |
| --- | --- |
| COc1cccn(CC(=O)N2CCC3(CCNCC3)C2)c1=O | -26.75 |
| CN(Cc1noc2c1CCCC2)C(=O)Nc1cncc(F)c1 | -40.24 |
| O=C(NC1CC1)C1CNCCN1C(=O)CCOc1ccccc1 (stereo unspecified) | -111.6 |
| O=C(O)C(F)(F)F.c1cnc(NC2COC3(CCN(Cc4ccoc4)CC3)C2)nc1 (stereo unspecified) | -27.43 |
| CCN1CCCC(O)(CN(C)Cc2ccccc2F)C1 (stereo unspecified) | 56.49 |
| COC(C)(C)C(=O)NCC1CCN(Cc2cc3ccccc3[nH]2)C1 (stereo unspecified) | -53.37 |
| Fc1ccc(OCCCNC2=NCCN2)cc1.I | 3.475 |
| CN(Cc1noc(C2CC2)n1)CC1CCN(CCO)CC1 | -111.1 |
| Cc1cccc(S(=O)(=O)N2Cc3nccn3CC(CN(C)C)C2)c1 (stereo unspecified) | 1.767 |
| CC(C)n1ccnc1C1CCCN(Cc2ccc(F)c(F)c2)C1 (stereo unspecified) | 8.859 |
| Cn1cc(CCNC(=O)c2cc3ccccc3nc2N2CCCC2)cn1 | -91.24 |
| CCc1ccc(C(=O)N2CCN(CC(O)CC)CC2)o1 (stereo unspecified) | -8.781 |
| COCCN(Cc1ccoc1)S(=O)(=O)c1cccc(C(F)(F)F)c1 | -154.4 |
| Cc1noc(C)c1CS(=O)(=O)CC(=O)N1CCc2sccc2C1 | -29.06 |
| CNc1cc(C)nc(-c2cc(NCCO)nc3[nH]ccc23)n1 | -113.9 |
| Cc1cc(NC(=O)CN2CCCC2c2noc(C(C)C)n2)no1 (stereo unspecified) | -88.6 |
| Cc1cc(C2CCCN2C(=O)Nc2cn[nH]c2)on1 (stereo unspecified) | -46.01 |
| CCCS(=O)(=O)NCCc1ncc(CC)s1 | -128.9 |
| CC(C)C1Nc2ccccc2C(=O)N1CC(=O)Nc1nc2c(s1)CCC2 (stereo unspecified) | 15.72 |
| CCN(CC)C(=O)C1CCCN(CC(=O)Nc2c(C)nn(CC)c2C)C1 (stereo unspecified) | -43.93 |
| CCS(=O)(=O)N1CCC(Oc2ccc(C#N)cc2)CC1 | -74.03 |
| COc1cccc(CN(C)Cc2ccccc2C#N)c1OC | -10.45 |

| Compound | Percent Effect [%] |
| --- | --- |
| CCc1nc2c(c(C)c(C)n2Cc2cccnc2)c(N)c1C | 18.39 |
| COc1ccc(CNc2nc(C3CC3)nc3c(C)nn(C)c23)cc1 | 25.99 |
| CCN(C(=O)CN1CCCC1Cc1ccccc1)c1ccccc1 (stereo unspecified) | 59.02 |
| Cc1ccc(C(C(=O)O)N(C)CCN2CCOCC2)c(F)c1 (stereo unspecified) | -35.14 |
| CN1CCN([C@@H]2CCN(Cc3cccc(-n4cccn4)c3)C[C@H]2O)CC1 | -47.29 |
| CC(C)NC(=O)CCN1CCCC1c1cccc2c1OCCO2 (stereo unspecified) | 52.1 |
| CC(C)NC(=O)C1CCN(C(C)C(=O)N2CCc3sccc3C2)CC1 (stereo unspecified) | -19.38 |
| CCc1ccc(OCCn2cccn2)cc1 | -75.63 |
| C[C@@H]1CN(C2(C(=O)N3CCOCC3)Cc3ccccc3C2)C[C@H](C)O1 | -24.87 |
| O=C(NC1CCCCC1)c1cc(Br)cnc1N1CCCCC1 | -52.51 |
| CN(C)CCN1C[C@@H]2CN(c3ccccc3)C[C@@H]2C1=O.O=C(O)C(F)(F)F | -48.1 |
| COc1ccc(Oc2nccc3occc23)cc1CN1CCCC1 | 59.92 |
| Cc1ccc(OCCNC(=O)C2CCOCC2)c(C)c1 | -53.04 |
| COc1ccc(CNC(C)c2ccc(Cl)cc2)c(OC)c1OC (stereo unspecified) | 80.38 |
| Cc1cc(C(=O)N(C)CCCn2cccn2)nc(N)n1 | -80.13 |
| CC(C)S(=O)(=O)NCC(Cc1cccc(F)c1)N1CCNC1=O (stereo unspecified) | -68.63 |
| c1cc(-c2n[nH]cc2-c2ccnc(N3CCCC3)n2)ccn1 | 80.23 |
| Cc1nc(C(=O)Nc2cccnc2)c(C(C)C)s1 | -80.98 |
| Cc1cnc(N2CC[C@@H]3OC(COCC(=O)N(C)C)CC[C@@H]32)nc1.O=C(O)C(F)(F)F (stereo partly specified) | -36.79 |
| COc1cccc(S(=O)(=O)N2C[C@@H](N(C)C)[C@H](C(C)C)C2)c1 | 72.07 |
| CS(=O)(=O)CCCNC1(c2cccc(F)c2)CC1 | -29.12 |
| COc1ccc2c(c1)[C@@H](CCNC(C)=O)CC(C)(C)O2 | -172.5 |

| Compound | Percent Effect [%] |
| --- | --- |
| COc1ccc(CCN(C)C(=O)CN2C(=O)OC[C@@H]2C(C)C)cc1OC | -25.4 |
| COCC1CCN(C(=O)c2cn(Cc3ccccc3F)nn2)CC1 | -60.58 |
| O=c1c(CN2CCSCC2)coc(O)c1CN1CCCC1 | -11.49 |
| COc1ccc(CC(=O)Nc2ccc3ncn(C)c(=O)c3c2)cc1 | -105.2 |
| CC(C(=O)NCc1cn2cc(Br)ccc2n1)S(C)(=O)=O (stereo unspecified) | -87.47 |
| CCc1nc2n(n1)CC(NCc1noc(-c3ccc(C)cc3)n1)CC2 (stereo unspecified) | -102.8 |
| O=C(O)C(F)(F)F.c1ccc(N2CCCC3(CCN(Cc4cccs4)C3)C2)nc1 (stereo unspecified) | 72.7 |
| COCC1CC2(CCN(C(C)=O)CC2)CN1Cc1csc(C)n1.O=C(O)C(F)(F)F (stereo unspecified) | -10.79 |
| CC(CC(=O)N1CCCN(Cc2cscn2)CC1)n1cccc1 (stereo unspecified) | 4.954 |
| COCC(=O)N(Cc1cccc(C)c1)Cc1ccccc1OC | -1.416 |
| O=C(O)C(F)(F)F.O=C(O)C(F)(F)F.c1cnc(N2CCO[C@H]3CN(Cc4ccsc4)C[C@H]32)nc1 | 32.67 |
| CN(C)c1nc2c(c(N3CCc4ccccc4C3)n1)CCNC2 | 30.67 |
| CC(NCc1cnc(N2CCOCC2)nc1)c1ccc(Cl)s1.Cl (stereo unspecified) | -27.68 |
| O=C(O)C(F)(F)F.c1cnc(N2CC[C@@H](OCC3CC3)[C@@H]2Cc2cccnc2)nc1 | -48.06 |
| Cc1ncoc1C(=O)N1CC[C@@H](O)[C@@H](O)[C@H](N2CCC(F)(F)CC2)C1 | -177.2 |
| CC(=O)NC[C@@H]1C=C(C)[C@H](CC(=O)NCCN(C)C)C[C@H]1C(C)C | -26.76 |
| CN1CCN(S(=O)(=O)c2cccc(C#N)c2)c2ccc(F)cc21 | -39.03 |
| Cc1noc(C)c1CN1C[C@@H]2CCCO[C@@H]2[C@H](Nc2ccccn2)C1.O=C(O)C(F)(F)F.O=C(O)C(F)(F)F | -37.64 |
| COc1c[nH]c(C(=O)N2CCN(c3ccccc3)CC2)cc1=O | -92.19 |
| CC1CCN(CCNC(=O)c2ccn(-c3ccccc3)n2)CC1 | 21.68 |
| CC1CCN(CCNC(=O)c2ccn(-c3ccc(F)cc3)n2)CC1 | 59.32 |
| N#Cc1cccc(CS(=O)(=O)NCC(O)Cc2ccccc2)c1 (stereo unspecified) | -10.83 |
